Outcome data for 40 compounds are collected here from PubChem BioAssay (Tox21).

Calls of active or inactive are those of the source. Calls come from the whole dose curve; as a rule, active = well fitted curve in the direction sought with a large enough effect in the repeat runs; inconclusive = weak or mixed curves; inactive = flat fitted curve, though single readings scatter.

The test is described as follows: qHTS assay to test for compound auto fluorescence at 590 nm (red) in HEK293 cells (AID 720679). Conditions: red autofluorescence 540/590 nm; series mostly up to 91.3 µM. An excerpt:
National Center for Advancing Translational Sciences [NCATS]
NIH Chemical Genomics Center [NCGC]
U.S. Environmental Protection Agency [EPA]
National Institutes of Environmental Health Sciences [NIEHS]
National Toxicology Program [NTP]
U.S. Food and Drug Administration [FDA]
Compound auto fluorescence often interferes with screening of the compound library against various biological targets and signaling pathways. Some of these compounds may have fluorophoric properties. Such properties may interfere with the assay outputs resulting in false positives and/or negatives. To decrease such complications and ensure the compound activities are relevant in terms of biological response, the Tox21 10K compound library was screened for auto fluorescence.
From the fluorophores used as reporter signals in our screening assays, the auto fluorescence equivalencies of compounds against three fluorophores have been evaluated: Triamterene, Fluorescein and Rose Bengal sodium for blue, green and red fluorescence, respectively. The fluorescence intensities were measured using Excitation/Emission wavelengths at 405/460nm, 485/535nm and 540/590nm for blue, green and red labels, respectively. This assay includes the red fluorescence data.
Tox21 Assay Protocol Summary:
2,000 HEK293 cells in 5 uL of culture medium containing 10% dialyzed FBS per well were dispensed into black wall/clear bottom 1536-well plates using a Multidrop Combi Dispenser (Thermo Scientific). The assay plates were incubated for 4-5 hr at 37C to allow cell attachment to the well bottom, followed by the transfer of 23 nL compound or DMSO vehicle by a pintool work station (Kalypsys, San Diego, CA). After the assay plates were incubated overnight at 37C and 5% CO2, fluorescence intensities in the assay plates were measured by an Envision (PerkinElmer, Shelton, CT) plate reader using three labels for measuring blue, green and red fluorescence at […] 460, 535 and 590nm respectively.
As to `Nc1ccc(Cl)c(N)c1`, the outcome was inactive.
The entry for `CCO[Si](CCC#N)(OCC)OCC` is “inactive”; for `O=C(O)Cn1c(=O)n(Cc2ccc(Br)cc2F)c(=O)c2ccc(Cl)cc21` it is “inactive”.
As for `CC1(C)S[C@@H]2[C@H](NC(=O)COc3ccccc3)C(=O)N2[C@H]1C(=O)O`, the entry is “inactive”.
As for `CC(C)OC(=O)COc1ccc(Cl)cc1Cl`, the entry is “inactive”.
`O=C(O)c1ccccc1C(=O)O`: the compound was classed as inactive.
The entry for `O=[N+]([O-])c1ccc2nc[nH]c2c1` is “inactive”; for `CCO[Si](CCCN)(OCC)OCC` it is “inactive”.
The entry for `CC(C)CC(=O)CC(C)CC(C)C` (stereo not given) is “inactive”; for `OCc1cccc(Oc2ccccc2)c1` it is “inactive”.
The entry for `O=C(O)c1ccc(C(=O)O)c(C(=O)O)c1` is “inactive”; for `CCCCCCCC=O` it is “inactive”; for `CC(C)OP(=O)(CP(=O)(OC(C)C)OC(C)C)OC(C)C` it is “inactive”.
Consider `Nc1nc(N)nc(-c2ccccc2)n1`, for which the call was inactive.
The entry for `CCNc1cccc(C)c1` is “inactive”; for `O=C(OCC1CCC2OC2C1)C1CCC2OC2C1` (stereo not given) it is “inactive”; for `CC(=O)CC(C)(C)O` it is “inactive”.
The entry for `CCCOC(=O)c1ccccc1` is “inactive”; for `C=CC(=O)OCCC(=O)O` it is “inactive”; for `Clc1ccccn1` it is “inactive”.
The entry for `CCc1ccccc1CC` is “inactive”; for `CC1(C)NC(=O)NC1=O` it is “inactive”.
For the compound `CN1C(=O)CC[C@H]1c1cccnc1`, the compound was classed as inactive.
For the compound `C=C(C)C(=O)OCC(C)C`, the call was inactive.
As for `Brc1ccc(Br)c(Br)c1`, the entry is “inactive”.
As for `CC(=O)OCc1ccccc1`, the entry is “inactive”.
On to `O=C1CCCC1`, for which the compound was classed as inactive.
Take `COCCOC(=O)c1ccccc1C(=O)OCCOC`: the outcome was inactive.
As for `CN(C)c1ccc(O)c2c1C[C@H]1C[C@H]3[C@H](N(C)C)C(=O)C(C(N)=O)=C(O)[C@@]3(O)C(=O)C1=C2O`, the entry is “inactive”; as for `CCOC(=O)n1ccn(C)c1=S`, “inactive”; as for `COc1cc(OC)c(C(=O)CCCN2CCCC2)c(OC)c1`, “inactive”.
On to `C[C@]12CC[C@@H]3c4ccc(O)cc4CC[C@H]3[C@@H]1C[C@@H](O)[C@@H]2O`, for which the outcome was inactive.
The entry for `O=C(O)c1cc2ccccc2cc1O` is “inactive”; for `CC(C)(Oc1ccc(CCNC(=O)c2ccc(Cl)cc2)cc1)C(=O)O` it is “inactive”.
The entry for `CC(O)CC(C)(C)O` (stereo not given) is “inactive”.
As for `Cc1ccc([N+](=O)[O-])cc1S(=O)(=O)O`, the entry is “inactive”; as for `C[Si]1(C)O[Si](C)(C)O[Si](C)(C)O[Si](C)(C)O1`, “inactive”.
`CC(=O)OC1CC(C)OC(C)O1` (stereo not given): the compound was classed as inactive.
The entry for `CC1(C)OC[C@@H]2O[C@@]3(C(=O)O)OC(C)(C)O[C@H]3[C@@H]2O1` is “inactive”; for `CCCCCCCCCCCCCCCC(=O)OC(C)C` it is “inactive”.
